Assay results taken from PubChem BioAssay (NCI).
Compounds without any hit were thinned out: in the full panel of roughly 79,000, 15% have a hit. Calls of active or inactive are those of the source. Rule as the data show it: active = growth inhibition above about 70%; inactive = the rest.

Assays:
[1] = NCI Yeast Anticancer Drug Screen. Data for the rad50 strain (AID 155);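 also: 0% = growth of vehicle-only cultures of the same strain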; conditions: S. cerevisiae rad50 strain growth inhibition, hits give high values
Summary of the method: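 DNA repair mutant yeast, compound exposure, growth read-out; inhibition is taken relative to vehicle.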

[2] = NCI Yeast Anticancer Drug Screen. Data for the mec2-1 strain (AID 157); conditions: S. cerevisiae mec2-1 strain, hits give high values
Summary of the method: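 Test agents were screened against the mec2-1 yeast strain, with defined DNA repair or cell cycle alteration. Growth was scored as inhibition against vehicle-only controls.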

[3] = NCI Yeast Anticancer Drug Screen. Data for the sgs1 mgt1 strain (AID 161);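 also: 0% = growth of cultures given vehicle only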; conditions: S. cerevisiae sgs1 mgt1 strain, hits give high values
Summary of the method: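 Test agents were incubated with a DNA-repair-mutant yeast strain. Growth was then read and compared against vehicle-treated controls.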

[4] = NCI Yeast Anticancer Drug Screen. Data for the cln2 rad14 strain (AID 165);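 also: 0% = growth equal to vehicle treated cultures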; conditions: S. cerevisiae cln2 rad14 strain, hits give high values
Summary of the method: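 Growth of compound-exposed yeast (cln2 rad14 genotype) measured and expressed as inhibition relative to vehicle.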

[5] = NCI Yeast Anticancer Drug Screen. Data for the bub3 strain (AID 167); conditions: S. cerevisiae bub3 mutant strain, hits give high values
Summary of the method: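 In this screen, a yeast mutant lacking normal mitotic checkpoint function is challenged with compound. Relative growth versus vehicle gives the inhibition value.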

[6] = NCI Yeast Anticancer Drug Screen. Data for the mlh1 rad18 strain (AID 175); conditions: S. cerevisiae mlh1 rad18 strain growth inhibition, hits give high values
Summary of the method: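 In this whole-cell yeast screen, a strain with altered DNA damage repair is challenged with compound, and its growth is measured against matched vehicle-treated controls.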

[7] = at 5.0 µM (retest, dose inferred, filed as 0.5)
[8] = at 50.0 µM (retest, dose inferred, filed as 5.0)

Measured: growth inhibition

COc1ccc(C=O)cc1C[P+](c1ccccc1)(c1ccccc1)c1ccccc1
inactive: [1]; [7] 46% | [2]; [7] 38% | [3]; [7] 51% | [4]; [7] 13% | [5]; [7] 54% | [6]; [7] 39%
active: [1]; [8] 97% | [1]; at 50.0 µM 98% | [2]; [8] 99% | [2]; at 50.0 µM 97.6% | [3]; [8] 99% | [3]; at 50.0 µM 98.4% | [4]; [8] 94% | [4]; at 50.0 µM 98.3% | [5]; [8] 98% | [5]; at 50.0 µM 97.5% | [6]; [8] 94% | [6]; at 50.0 µM 97.9%

CC1(C)CCCC12C=NCC2 (stereo not given)
inactive: [1]; [7] 2% | [1]; [8] 16% | [1]; at 50.0 µM 17.8% | [2]; [7] -2% | [2]; [8] 18% | [2]; at 50.0 µM -1.15% | [3]; [7] -1% | [3]; [8] 11% | [3]; at 50.0 µM 31.9% | [4]; [7] 1% | [4]; [8] 1% | [4]; at 50.0 µM -3.95% | [5]; [7] 2% | [5]; [8] 10% | [5]; at 50.0 µM 43.1% | [6]; [7] -28% | [6]; [8] 27% | [6]; at 50.0 µM 22.9%

OCC1CCc2[nH]c3ccccc3c2C1 (stereo not given)
inactive: [1]; [7] -159% | [1]; [8] -160% | [1]; at 50.0 µM -7.95% | [2]; [7] -53% | [2]; [8] -59% | [2]; at 50.0 µM -6.55% | [3]; [7] -67% | [3]; [8] -68% | [3]; at 50.0 µM -4.2% | [4]; [7] -56% | [4]; [8] -76% | [4]; at 50.0 µM 30.9% | [5]; [7] -65% | [5]; [8] -58% | [5]; at 50.0 µM 12% | [6]; [7] -128% | [6]; [8] -123% | [6]; at 50.0 µM 3.5%

CCC[CH2][Sn]([CH2]CCC)([O]C(=O)Cc1ccc(F)cc1)[O]C(=O)Cc1ccc(F)cc1
active: [1]; at 50.0 µM 86.7% | [2]; at 50.0 µM 81.5% | [3]; at 50.0 µM 83.3% | [4]; at 50.0 µM 78.1% | [5]; at 50.0 µM 76% | [6]; at 50.0 µM 76.2%
inactive: [1]; [7] 27% | [1]; [8] 27% | [2]; [7] 30% | [2]; [8] 30% | [3]; [7] 27% | [3]; [8] 27% | [4]; [7] 16% | [4]; [8] 16% | [5]; [7] 21% | [5]; [8] 21% | [6]; [7] 14% | [6]; [8] 14%

O=C1OCCN1/N=C/c1ccc([N+](=O)[O-])o1
active: [1]; at 50.0 µM 81.2% | [3]; at 50.0 µM 87.7% | [6]; [8] 72% | [6]; at 50.0 µM 88.5%
inactive: [1]; [7] 14% | [1]; [8] 54% | [2]; [7] 7% | [2]; [8] 30% | [2]; at 50.0 µM 54.1% | [3]; [7] 9% | [3]; [8] 62% | [4]; [7] -2% | [4]; [8] 27% | [4]; at 50.0 µM 50.1% | [5]; [7] 7% | [5]; [8] 39% | [5]; at 50.0 µM 40.8% | [6]; [7] 30%

O=S(NCc1ccccc1)c1ccccc1 (stereo not given)
inactive: [1]; [7] -2% | [1]; [8] 13% | [1]; at 50.0 µM 25.6% | [2]; [7] 0% | [2]; [8] 8% | [2]; at 50.0 µM 28.7% | [3]; [7] -2% | [3]; [8] -1% | [3]; at 50.0 µM 43.3% | [4]; [7] -3% | [4]; [8] 4% | [4]; at 50.0 µM 39.4% | [5]; [7] 0% | [5]; [8] 10% | [5]; at 50.0 µM 36.3% | [6]; [7] -1% | [6]; [8] 15%
active: [6]; at 50.0 µM 75.7%

CC(=O)OCC1OC(Sc2ccc3ccccc3c2)C(OC(C)=O)C(OC(C)=O)C1OC(C)=O (stereo not given)
active: [5]; at 50.0 µM 70.2%
inactive: [1]; [7] 2% | [1]; [8] -7% | [1]; at 50.0 µM 23.9% | [2]; [7] 3% | [2]; [8] 2% | [2]; at 50.0 µM 12.8% | [3]; [7] 2% | [3]; [8] 1% | [3]; at 50.0 µM 2.7% | [4]; [7] 1% | [4]; [8] -15% | [4]; at 50.0 µM 52.4% | [5]; [7] 4% | [5]; [8] 7% | [6]; [7] 0% | [6]; [8] -2% | [6]; at 50.0 µM 22%

Clc1ccc(SSN2CCCCC2)cc1
inactive: [1]; [7] 2% | [1]; [8] 65% | [2]; [7] -1% | [2]; [8] 45% | [3]; [7] 2% | [4]; [7] 6% | [4]; [8] 17% | [4]; at 50.0 µM 7.1% | [5]; [7] -1% | [6]; [7] 3%
active: [1]; at 50.0 µM 89% | [2]; at 50.0 µM 80.3% | [3]; [8] 82% | [3]; at 50.0 µM 87.8% | [5]; [8] 70% | [5]; at 50.0 µM 77.7% | [6]; [8] 84% | [6]; at 50.0 µM 88.4%

O=[N+]([O-])/C=C/c1ccco1
inactive: [1]; [7] 59% | [2]; [7] 9% | [3]; [7] 16% | [4]; [7] 8% | [5]; [7] 3% | [6]; [7] 22%
active: [1]; [8] 99% | [1]; at 50.0 µM 99.5% | [2]; [8] 100% | [2]; at 50.0 µM 99.3% | [3]; [8] 100% | [3]; at 50.0 µM 88.8% | [4]; [8] 99% | [4]; at 50.0 µM 98.5% | [5]; [8] 99% | [5]; at 50.0 µM 98.9% | [6]; [8] 99% | [6]; at 50.0 µM 98.9%

O=C1/C(=C/N2CCN(c3ccccc3)CC2)Cc2c(Cl)cccc21
inactive: [1]; [7] 13% | [1]; [8] -2% | [2]; [7] 7% | [3]; [7] 7% | [3]; [8] 4% | [3]; at 50.0 µM 64.3% | [4]; [7] 64% | [4]; [8] 35% | [5]; [7] -9% | [5]; [8] 33% | [6]; [7] 6% | [6]; [8] 41%
active: [1]; at 50.0 µM 77.3% | [2]; [8] 91% | [2]; at 50.0 µM 98.2% | [4]; at 50.0 µM 93.8% | [5]; at 50.0 µM 94.3% | [6]; at 50.0 µM 98.2%
